Screening data: PubChem, The Scripps Research Institute Molecular Screening Center
MBD2 DNA inh: inhibitors of MBD2 binding to methylated DNA, primary screen, biochemical, TR-FRET, DNA-binding domain, human; inhibition, % at 4.4 µM; hit rate 0.31% among 370,000; MBD2 binding to methylated oligonucleotide; in the data active = inhibition above about 13%
UHRF1 MBD2 ctr: UHRF1 methylated DNA binding inhibitors, primary screen, counter-screen for MBD2 inhibitor project, biochemical, TR-FRET, human UHRF1, single concentration. E3 ubiquitin-protein ligase UHRF1 (Homo sapiens), Q96T88. UHRF1 binding to methylated oligo. inhibition, % at 4.4 µM. hit rate 0.75% among 370,000. AID 687016, 2013; in the data active = inhibition above about 21%;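 note: UHRF1 SRA domain binding a hemimethylated CpG hairpin DNA probe; 0% = median of test compound wells and 100% = reference inhibitor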
LEDGF integ inh: blockers of LEDGF/p75-dependent integrase strand transfer – biochemical, TR-FRET, high throughput, primary screen; HIV-1 integrase (with human LEDGF/p75); TR-FRET IN-LEDGF/p75 DNA integration, Eu/Cy5; inhibition, % at 3.7 µM; hit rate 0.64% among 370,000; AID 743269, 2014;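 active = inhibition above the screen-wide mean plus 3 SD, cut at about 13% in these data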;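 note: signal is the Cy5 over europium emission ratio at 671 and 618 nm; 0% = plate median of compound wells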
PRMT1 FP inh: PRMT1 methyltransferase inhibitors, primary screen, biochemical, fluorescence polarization | recombinant PRMT1, activity-based probe fluorescence polarization | AID 652257, 2013 | Protein arginine N-methyltransferase 1 (Homo sapiens), Q99873 | hit rate 1.3% among 370,000 | inhibition, % at 2.79 µM;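 active = inhibition above about 21% made by adding two undisclosed values, limit read from the data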
Target sequence (Q99873 whole entry, looked up): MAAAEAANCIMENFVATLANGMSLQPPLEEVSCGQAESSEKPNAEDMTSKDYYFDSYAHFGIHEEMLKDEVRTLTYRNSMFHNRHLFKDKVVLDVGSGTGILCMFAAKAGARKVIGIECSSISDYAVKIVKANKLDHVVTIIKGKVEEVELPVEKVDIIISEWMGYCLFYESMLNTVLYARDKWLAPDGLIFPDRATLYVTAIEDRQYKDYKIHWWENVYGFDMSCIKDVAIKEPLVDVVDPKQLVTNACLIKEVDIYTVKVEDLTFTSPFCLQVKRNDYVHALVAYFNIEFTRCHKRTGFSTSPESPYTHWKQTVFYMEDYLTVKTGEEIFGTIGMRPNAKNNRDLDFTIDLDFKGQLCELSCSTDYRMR
PRMT1 confirm: PRMT1 methyltransferase inhibitors, confirmation, biochemical, fluorescence polarization, triplicate. inhibition, % at 2.79 µM. recombinant His-PRMT1, activity-based probe fluorescence polarization. shares compounds with PRMT1 FP inh. hit rate 42% among 3,300;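 active = mean inhibition across replicates above the hit cutoff derived for the earlier primary screen, cut at about 22% in these data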
An asterisk follows results filed as active; nt = no result given. Only some compounds are listed: those with a hit (about 2.5% of all), similar ones and a draw of the others.

SMILES	MBD2 DNA inh	UHRF1 MBD2 ctr	LEDGF integ inh	PRMT1 FP inh	PRMT1 confirm
OC(c1cccc(CN2CCCCC2)c1)c1ncc(-c2ccccc2Cl)[nH]1 (configuration not stated)	-2.4	-1.4	1.2	-3.3	nt
CCN(CC(=O)Nc1ccc(NC(C)=O)cc1)Cc1c(O)ccc2cc(Br)ccc12	0.2	-2.2	-7.0	5.6	nt
COc1cccc(NC2=C(C#N)C(=O)NC(c3cccc(OC)c3O)S2)c1 (configuration not stated)	2.1	1.4	-2.0	3.4	nt
CCn1cc(C(=O)N2CCn3c(nc4ccccc43)C2)c(=O)c2ccc(C)nc21	1.0	0.1	0.0	30.9*	3.3
Cc1ccc(CNC(=O)CSc2c3c(nc4ccc(Cl)cc24)CCCC3)o1	0.3	1.8	-2.0	50.4*	4.6
COc1ccc(CCN2CC(C(=O)NCc3nc4ccccc4n3C)CCC2=O)cc1 (configuration not stated)	-0.1	0.1	-2.4	0.5	nt
CCOC(=O)c1c(-c2ccc(C)o2)csc1NC(=S)NC(=O)N(C)C	-4.6	-2.1	2.8	80.3*	11.5
O=C(O)COc1ccc2c(c1)O/C(=C\c1cccs1)C2=O	-2.0	-2.1	1.9	3.1	nt
CCOC(=O)C1=C(C)N=c2s/c(=C\c3ccc(OCC(=O)O)cc3)c(=O)n2C1c1ccccc1 (configuration not stated)	1.2	-2.7	2.4	34.1*	9.4
OC(c1ccc(F)c(F)c1)c1nc(-c2cccc(F)c2)cs1 (configuration not stated)	1.0	0.5	-2.1	-0.8	nt
Cc1ccc(/C=C2\SC(=S)N(C3CCS(=O)(=O)C3)C2=O)cc1 (configuration not stated)	7.6	5.3	-4.6	9.8	nt
Cc1cccc(C)c1NC(=O)CN(C)C(=O)c1ccccc1Sc1ccccc1C#N	-1.4	0.0	1.3	1.0	nt
Nc1nnc(SC2CC(=O)N(c3ccccc3)C2=O)s1 (configuration not stated)	-6.4	-0.9	1.0	74.6*	72.7*
Cc1ccc(NN2C(=O)C=C(c3ccccc3)C2=O)cc1	1.8	20.9*	3.3	35.3*	14.9
CN1CCC(CNC(=O)Nc2csc3ccccc23)CC1	-0.2	3.0	3.5	42.4*	-0.7
Clc1ccc(-c2nc3nc4ccccc4nc3n2Cc2ccco2)cc1	-0.6	0.2	5.8	27.4*	13.2
CSc1ccccc1OCc1cc(C(=O)N(C)Cc2ccc(C)o2)no1	-3.3	-0.3	1.3	25.2*	27.5*
O=C(CSc1ccccn1)c1ccc(F)cc1	-6.0	-4.3	1.7	27.2*	24.0*
CC(=O)Nc1ccc(NC(=S)Nc2ccccc2)cc1	1.6	1.4	-3.4	1.1	nt
COC(=O)[C@]12C[C@H](CC(=O)N3CCC(c4ccccc4)CC3)C(=O)N(Cc3ccco3)C1=C[C@H](C1CCCC1)O[C@@H]2C	1.5	-1.1	-2.2	0.5	nt
Cc1ccc2occ(C3N[C@H](C(=O)O)CS3)c(=O)c2c1 (some centres not stated)	-5.2	-4.0	2.1	49.5*	44.6*
COc1ccc(N(C(C)C(=O)N/N=C/c2ccc(OC(C)C)cc2)S(C)(=O)=O)cc1 (configuration not stated)	-5.8	-2.1	1.8	-4.0	nt
O=c1c2sccc2nc(SCc2cc(=O)n3ccccc3n2)n1Cc1ccccn1	0.7	6.8	8.0	27.2*	15.0
CCNc1nc(NC(C)C)nc(N(C#N)C(C)C(=O)N(C)C)n1 (configuration not stated)	4.0	3.7	0.3	-0.3	nt
Cc1cccc2sc(N(CCCN(C)C)C(=O)c3sc4ccccc4c3Cl)nc12	-1.7	-1.1	2.9	-1.6	nt
SMILES	MBD2 DNA inh	UHRF1 MBD2 ctr	LEDGF integ inh	PRMT1 FP inh	PRMT1 confirm
CC(=O)c1c(C)nn(CC(=O)NC2CCCN(Cc3ccc(CC(C)C)cc3)C2)c1C (configuration not stated)	1.6	-3.6	1.4	-3.2	nt
NNC(=S)Nc1cccc(-c2n[nH]c(=S)o2)c1	0.9	1.1	-5.5	33.5*	8.5
CC(=O)c1sc2nsc(SCCN3CCOCC3)c2c1N	2.9	10.1	-1.7	66.7*	10.1
O=C(O)C1CCCCC1C(=O)NCc1ccc(Cl)c(Cl)c1 (configuration not stated)	0.3	-0.4	0.0	-2.2	nt
NS(=O)(=O)c1ccc(CCNC2CC(=O)N(CCc3ccccc3)C2=O)cc1 (configuration not stated)	2.4	-1.0	-1.6	33.7*	-2.5
CCN(C[C@H]1N[C@@](C)(C(=O)OC)[C@H]2C(=O)N(C)C(=O)[C@@H]12)S(=O)(=O)c1ccccc1	0.2	0.1	-1.7	0.1	nt
CCOC(=O)CSc1nnc(-c2cc(OC)c(OC)c(OC)c2)o1	2.5	1.8	-0.9	2.2	nt
N#Cc1c(N(CCO)CCO)nc(N)c2c(N)nc3c(c12)CC(=O)N3CC1CCCO1 (configuration not stated)	-5.5	-9.3	-0.5	29.7*	14.3
CN(C)CCN(C)Cc1c2ccccc2c(CN(C)CCN(C)C)c2ccccc12	-4.2	-4.5	-3.9	30.9*	7.5
CCOc1ccc(N(CC(=O)NCCSCc2ccccc2)S(=O)(=O)c2ccccc2)cc1	4.6	2.6	-3.3	2.7	nt
COc1ccc2nc3ccccc3[n+]([O-])c2c1	-5.1	2.2	0.6	36.7*	26.9*
COc1ccc(NC(=O)c2cc(-c3cc(C)cc(F)c3)n[nH]2)cc1OC	0.6	-2.3	1.5	-2.5	nt
Cc1c(N=C2C=C(Br)C(=O)C(Br)=C2)c(=O)n(-c2ccccc2)n1C	18.5*	55.7*	56.7*	61.5*	49.2*
O=C(CC(c1ccco1)S(=O)(=O)c1ccccc1)c1ccc(F)cc1 (configuration not stated)	1.4	3.5	0.4	28.5*	22.3*
COc1ccc(CNCC(O)COc2cccc3c2OC(C)(C)C3)cc1 (configuration not stated)	3.4	1.7	0.4	-5.1	nt
Cc1ccc(C)c(C(=O)CN2C(=O)NC3(CCCCCC3)C2=O)c1	-2.4	2.5	3.0	-1.1	nt
CC(C(=O)O)N1C(=O)C2C3CC(C2C1=O)C1C(c2ccccc2)c2sc(=O)[nH]c2SC31 (configuration not stated)	0.6	0.6	0.9	28.8*	21.2*
CCOc1cc(C(=O)NC)cc(Br)c1OC	1.1	-0.7	-7.5	2.3	nt
COc1ccc(NC(=S)N(CCC(C)C)C2CCN(C(C)C)CC2)cc1Cl	-1.9	1.4	-0.4	54.0*	54.5*
CCN(CC)CCCNC(=O)/C=C/C(=O)O	-0.4	4.8	-3.0	27.3*	-1.0
